This note sets out measurements from PubChem BioAssay (NCI).

Compounds without any hit were thinned out: in the full panel of roughly 83,000, 20% have a hit.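 Single-dose data. Exposure time 48 hours. Values below 10 considered active.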 A number with no mark means an inactive call. Active and inactive are the calls of the source.

Common to all, as to experiment: NCI-60 one-dose screen, 48 h (100 = growth as untreated, 0 = no growth, -100 = all killed)
Holding throughout (details): 10 µM

The test system of experiment [1] is BT-549 breast.
Experiment [2] concerns MDA-MB-435 melanoma.
For experiment [3], the system named is SW-620 colon.
Experiment [4] concerns MCF7 breast.
In experiment [5] the test system is HCC-2998 colon.
Experiment [6] has as its system KM12 colon.
The subject of experiment [7] is HCT-116 colon.

For `O=C1/C(=C\c2ccc(Cl)cc2)CN(C(=O)c2ccccc2)C/C1=C\c1ccc(Cl)cc1`, the growth in experiment [1] is 19.8%; in experiment [2], -18.1% (active); in experiment [3], -33.8% (active); in experiment [4] it was 2.9% (active); in experiment [5] it was -71.8% (active).

As to `CS(=O)(=O)Nc1ccc(Nc2c3ccccc3nc3cc([N+](=O)[O-])ccc23)cc1`, the growth in experiment [1] is 32.5%; in experiment [2], 39.7%; in experiment [3], 7.02% (active); in experiment [4], 2.38% (active); in experiment [6] it was -35.7% (active).

`COc1ccc([N+](=O)[O-])c(C(=O)O)c1`: the growth was 102% in experiment [1]; 97.9% in experiment [2]; 101% in experiment [3]; 93.8% in experiment [4]; 106% in experiment [5]; 100% in experiment [6].

In the case of `CC(=O)c1nc2ccccc2n1CCNC(N)=O`, the growth in experiment [1] was 74.4%; in experiment [2], -13.7% (active); in experiment [3] it was 57.6%; in experiment [4], 52.4%; in experiment [5], 95.8%; in experiment [6], 66.4%.

In the case of `CCn1cc(C(=O)O)c(=O)c2cnc(N3CCCC3)nc21`, the growth in experiment [1] was 104%; in experiment [2], 94.2%; in experiment [3] it was 106%; in experiment [7], 96.9%; in experiment [5] it was 107%; in experiment [6], 108%.

For the compound `COc1ccc(-c2nn(-c3cccc(NC(=O)Nc4cccc(C(F)(F)F)c4)c3)cc2-c2ccncc2)cc1Cl`, the growth is 8.32% (active) in experiment [1]; -35.8% (active) in experiment [2]; 17.4% in experiment [3]; 5.79% (active) in experiment [4]; 30.5% in experiment [5]; 0.879% (active) in experiment [6].

`Cc1ccc(Nc2cc(C)nc(NCCCNc3ccnc4cc(Cl)ccc34)n2)cc1`: the growth is -85.5% (active) in experiment [1]; -90% (active) in experiment [2]; -84.3% (active) in experiment [3]; -95% (active) in experiment [4]; -49.8% (active) in experiment [6].

With `Cc1ccc(C(=O)Nc2cccc(F)c2)cc1NC(=O)C1(c2ncnc3[nH]ccc23)CC1`, the growth in experiment [1] was 93.4%; in experiment [2] it was 74%; in experiment [3], 67%; in experiment [4] it was 87.1%; in experiment [5], 60.5%; in experiment [6], 82.7%.

Turning to `Cc1cc(N(CCCNc2ccnc3cc(Cl)ccc23)Cc2ccc3c(c2)OCO3)nc(N2CCCCC2)n1`, the growth is -24% (active) in experiment [1]; -74.6% (active) in experiment [2]; -39.4% (active) in experiment [3]; -14.3% (active) in experiment [4]; -57.6% (active) in experiment [5]; 10.4% in experiment [6].

On to `O=C(Nc1ccncc1)C(=O)c1cn(S(=O)(=O)c2cccc(Cl)c2)c2ccccc12`, for which the growth in experiment [1] was 49%; in experiment [2], 1.36% (active); in experiment [3] it was 47%; in experiment [4] it was 29.3%; in experiment [6] it was 51.5%.

Turning to `O=C(NN1C(=O)CSC1c1ccc(Cl)cc1)c1cccnc1` (centres undefined), the growth in experiment [1] is 102%; in experiment [2] it was 87.3%; in experiment [4], 111%; in experiment [7] it was 86.9%; in experiment [6], 94.2%.

Regarding `CC1(C)CCC(=NNC(N)=S)CC1`, the growth in experiment [1] was 125%; in experiment [2] it was 111%; in experiment [3] it was 105%; in experiment [7], 94.6%; in experiment [5] it was 101%; in experiment [6], 105%.

For the compound `COc1ccc(Cl)cc1C(=O)Nc1nc2ccc(Cl)cc2s1`, the growth is 97.7% in experiment [1]; 97.6% in experiment [2]; 101% in experiment [3]; 53.2% in experiment [7]; 102% in experiment [5]; 94.8% in experiment [6].

For `Cc1cc(O)c(C(C)(C)C)cc1Sc1cc(C(C)(C)C)c(O)cc1C`, the growth in experiment [1] is 65.9%; in experiment [2] it was 54.8%; in experiment [4], 34.7%; in experiment [7], 29%; in experiment [6] it was 47%.

Turning to `COc1ccc(-c2nc3ncccn3c2-c2nnc(-c3ccc(F)cc3)o2)cc1`, the growth in experiment [1] is 99.7%; in experiment [2], 107%; in experiment [3], 105%; in experiment [7], 99.3%; in experiment [5], 104%; in experiment [6], 104%.

With `CCN(CC)Cc1cc(Nc2ccnc3cc(Cl)ccc23)ccc1OC`, the growth in experiment [1] was 110%; in experiment [2], 77.9%; in experiment [3], 64.1%; in experiment [7], 69.1%; in experiment [5], 81%; in experiment [6] it was 83.5%.

As to `COc1ccc(/C(=C2\O[C@@H]([C@H]3COC(C)(C)O3)[C@H]3OC(C)(C)O[C@@H]23)c2cc(OC)c(OC)c(OC)c2)cc1O`, the growth in experiment [1] is 57.7%; in experiment [2], -44.7% (active); in experiment [3] it was 15.4%; in experiment [7] it was 54%; in experiment [5], 102%; in experiment [6] it was 26.7%.

Consider `COc1cc(C(=C2O[C@@H]([C@H]3COC(C)(C)O3)[C@H]3OC(C)(C)O[C@@H]23)c2cc(OC)c(OC)c(OC)c2)cc(OC)c1OC`, for which the growth in experiment [1] is 111%; in experiment [2] it was 113%; in experiment [4], 103%; in experiment [7] it was 96.4%; in experiment [6], 107%.

For `COc1cc(/C(=C2/O[C@@H]([C@H]3COC(C)(C)O3)[C@H]3OC(C)(C)O[C@@H]23)c2ccc3ccccc3c2)cc(OC)c1OC`, the growth was 22.2% in experiment [1]; 26.2% in experiment [2]; 22.8% in experiment [4]; -56.4% (active) in experiment [7]; 33.4% in experiment [6].

For `COc1cc(Cl)cc(-c2nn(-c3cccc(NC(=O)c4ccc(N5CCOCC5)c(C(F)(F)F)c4)c3)cc2-c2ccncc2)c1`, the growth in experiment [1] was 73%; in experiment [2], 63.4%; in experiment [3] it was 69.2%; in experiment [7], 47.7%; in experiment [5], 52.3%; in experiment [6], 38.4%.

Turning to `COc1ccc(NC2=NC(C)(CO)CS2)cc1` (centres undefined), the growth in experiment [1] is 98.4%; in experiment [2] it was 101%; in experiment [3], 104%; in experiment [7], 102%; in experiment [5], 104%; in experiment [6], 104%.

As for `Cc1cccc(Cl)c1NC(=O)c1ccc2nc(NC(=O)NC3CCN(C)CC3)sc2c1`, the growth is 98.2% in experiment [1]; 82.9% in experiment [2]; 98.4% in experiment [3]; 81.9% in experiment [7]; 105% in experiment [5]; 105% in experiment [6].
